In all, about 640,000 compounds went through this assay and about 9,300 (1.5%) were called active. No stated cut-off is given here; in the data, active means inhibition above about 32%; inactive means the rest. The full list was thinned out, with actives kept by preference.

This experiment is described as follows: TEAD-YAP interaction inhibition, primary screen, TEAD-YAP interaction inhibitor project, luminescence, HEK-TIYL cells (AID 1259422).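 Further: 0% = median of test compound wells and 100% = reference inhibitor wells.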 The settings on record: TEAD-Gal4/YAP UAS-luciferase luminescence, at 9.12 µM, stronger effect = higher value.
`O=C(COc1ccc(Cl)cc1)Nc1ncc(Cc2ccc(F)cc2)s1`: the inhibition is 5.3% (inactive).
The figure for `CCOc1cc(C2CC(=O)NC(SCC(=O)OCc3ccccc3)=C2C#N)ccc1O` (stereo not given) is -6.79% (inactive).
The figure for `Cc1cc(C)c(OCC(O)Cn2c(C)nc3ccccc32)c(C)c1` (stereo not given) is 35.1% (active); for `O=C1C(Nc2ccc(F)c(F)c2)=C(N2CCCC2)C(=O)c2ccccc21` it is -1.87% (inactive); for `COc1ccccc1NS(=O)(=O)c1ccc(Cl)c(C(=O)Nc2ccccc2C)c1` it is 0.37% (inactive).
The figure for `COc1ccc(-c2cccc(C(=O)Nc3ccc(Oc4ccccc4)cc3)n2)cn1` is -3.01% (inactive); for `CCOc1ccc(/C=N/NC(=O)c2cc(C(C)(C)C)[nH]n2)c(O)c1` it is 59.8% (active).
With `CC(=O)c1ccc(OC(=O)c2ccccc2Cl)cc1`, the inhibition was 7.46% (inactive).
On to `Cn1nc(CC(=O)Nc2ccc(F)c(F)c2)c2ccccc2c1=O`, for which the inhibition is 46.9% (active).
With `O=C1c2ccccc2C(=O)N1c1cccc(Br)c1`, the inhibition is -1.81% (inactive).
In the case of `O=C(CCCn1c(=S)[nH]c2ccccc2c1=O)Nc1ccc(F)c(Cl)c1` it was -21.7% (inactive); in that of `CCCCCCn1c(NNC=O)nc2c1c(=O)[nH]c(=O)n2C`, 5.98% (inactive); in that of `Cc1cc(C)c(S(=O)(=O)N2CCOCC2)c(C)c1[N+](=O)[O-]`, -0.25% (inactive).
On to `CCOC(=O)c1ccc(NC(=O)CSc2nnnn2-c2ccc([N+](=O)[O-])cc2)cc1`, for which the inhibition was -1.87% (inactive).
The figure for `Cc1ccc2oc(C(=O)Nc3ccccc3F)cc(=O)c2c1` is 4.72% (inactive); for `O=C(N/N=C/c1cc(Br)ccc1O)c1cc(Br)ccc1O` it is -12% (inactive).
For the molecule `CCOC(=CNc1ccc2nsnc2c1)OCC`, the inhibition was -2.05% (inactive).
In the case of `OCCNc1ncnc2nc(-c3ccccc3)[nH]c12` it was 6.88% (inactive).
On to `CC(=O)Nc1ccc(Nc2nc(Nc3cnccn3)nc3c2ncn3-c2ccccc2)cc1`, for which the inhibition is 49.2% (active).
Take `COC(=O)C1C(=O)NC(SCC(=O)Nc2ccc(OC)cc2)=C(C#N)C1c1ccc(C)cc1` (stereo not given): the inhibition was -9.22% (inactive).
In the case of `C/C(=N\NC(=O)c1cccc(Br)c1)c1cc2ccc(O)cc2oc1=O` it was -10.3% (inactive); in that of `CC(=O)c1cccc(N2CC(O)=C(c3nc4ccccc4[nH]3)C2=N)c1`, -5.18% (inactive); in that of `COc1ccc2c(c1)CC(C(=O)Nc1ccc(-c3cn[nH]c3)cc1OCc1ccccc1)CO2` (stereo not given), -15.1% (inactive).
The figure for `COc1ccc(CNS(=O)(=O)c2ccc(Oc3ccc(S(=O)(=O)NCc4ccc(OC)cc4)cc3)cc2)cc1` is 55.4% (active).
The figure for `COc1ccc(NC(=O)C(C)Oc2cc(C)cc(C)c2)cc1` (stereo not given) is 15.9% (inactive).

Broadly, the inhibition is the change of the read-out against control, counted positive when it falls.

The values are drawn from PubChem BioAssay AID1259422 (The Scripps Research Institute Molecular Screening Center, 2018).
